Compound activity as filed in PubChem BioAssay.
In the library only some 5% were active in any assay of this set; here they are far more common.
VACV mCherry inh: qHTS for Stage-Specific Inhibitors of Vaccinia Orthopoxvirus: mCherry Reporter Primary qHTS. 0.63% of 310,000 active. Vaccinia virus mCherry reporter infection, fluorescence. AID 720579, 2013. Potency, µM (titrated, usually from 36.5 µM), for the others: at the top dose activity change, negative = inhibition, actives largely listed as inhibitors; calls by dose curve; tested in A549 cells; note: potency is the fitted concentration of half-maximal effect; nearly all actives have a fitted effect of over 35% in size
LmPK inh: qHTS Assay for Inhibitors of Leishmania Mexicana Pyruvate Kinase (LmPK) | purified LmPK, Kinase-Glo ATP luminescence, 1 h | AID 1721, 2009 | Potency, µM (top dose mostly 57.5 µM), for inactives: at the top dose activity change, negative = inhibition, most hits filed as inhibitors | Q27686 | 0.37% of 290,000 active; note: potency is the fitted concentration of half-maximal effect
Target sequence (Q27686 whole entry, looked up): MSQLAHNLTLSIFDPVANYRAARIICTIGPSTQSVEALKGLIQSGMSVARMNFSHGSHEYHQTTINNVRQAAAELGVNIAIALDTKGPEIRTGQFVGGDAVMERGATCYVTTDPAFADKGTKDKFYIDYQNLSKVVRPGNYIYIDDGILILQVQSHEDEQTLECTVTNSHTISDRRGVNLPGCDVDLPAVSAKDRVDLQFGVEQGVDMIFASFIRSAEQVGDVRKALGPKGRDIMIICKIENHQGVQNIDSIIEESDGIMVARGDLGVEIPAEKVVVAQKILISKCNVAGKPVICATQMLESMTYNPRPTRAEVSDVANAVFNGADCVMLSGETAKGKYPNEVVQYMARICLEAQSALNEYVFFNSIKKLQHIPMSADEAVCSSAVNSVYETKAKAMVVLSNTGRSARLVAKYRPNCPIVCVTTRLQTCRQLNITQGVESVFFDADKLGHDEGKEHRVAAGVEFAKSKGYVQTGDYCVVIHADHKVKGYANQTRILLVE
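Purified LmPK (0.1 nM) with 0.5 mM PEP and 0.1 mM ADP in imidazole buffer pH 7.2 with MgCl2/KCl, 1 h at room temperature. ATP formed was read by luciferase luminescence and normalized to no-enzyme and uninhibited controls.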
VACV Venus inh: qHTS for Stage-Specific Inhibitors of Vaccinia Orthopoxvirus: Venus Reporter Primary qHTS; Vaccinia virus Venus reporter expression, fluorescence; Potency, µM (highest dose often 36.5 µM), for the others: at the top dose activity change, negative = inhibition, usual class: inhibitors; 0.46% of 330,000 active; calls by dose curve; tested in A549 cells; note: potency is the fitted concentration of half-maximal effect; nearly all actives have a fitted effect of over 30% in size
HCMV antiviral: qHTS Assay for inhibitors of the human cytomegalovirus (HCMV); 4.5% of 410,000 active; activity change, negative = inhibition, % at 57.5 µM; AID 1259415, 2018; HFF cells, HCMV-luciferase reporter, 72 h; stronger effect = lower value; in the data active = activity change below about -60%; inconclusive = no clear call, values can overlap the other calls; inactive = above about -39%
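After 16 h attachment at 37C, HFF cells received test compound and HCMV-luciferase (1 PFU/cell); reporter luminescence read 72 h later, data normalized against buffer-only and known inhibitor Salinomycin.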
TbPYK inhibitor: qHTS of Trypanosoma Brucei Inhibitors. pyruvate kinase (Trypanosoma brucei), Q57TT1. Potency, µM (highest dose often 76.8 µM), inactives show top-dose activity, negative = inhibition, usual class: inhibitors. TbPYK enzyme, Kinase-Glo Plus ATP luminescence, 45 min. 0.12% of 410,000 active; note: potency is the fitted concentration of half-maximal effect; nearly all actives have a fitted effect of over 50% in size
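Enzyme and substrate buffer are dispensed first and compound is pin-transferred. ADP at 130 uM final then starts the reaction, which runs 45 min at room temperature. Detection reagent is added for 10 min before luminescence is imaged.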
Numbers without * were called inactive; i = inactive; ? = inconclusive; . = no result shown; + = active, no number; ! = a repeat was not active; [ ] = remark or other dose. Unless noted, calls come from the whole dose curve; as a rule, active = well fitted curve in the direction sought with a large enough effect; inconclusive = small, poorly fitted or top-dose-only effect, or another doubt; inactive = no such curve, though single readings can be large; an effect the other way counts as inactive or inconclusive. % is set by controls: 0 for no effect and ±100 for the full control effect.

SMILES	VACV mCherry inh	LmPK inh	VACV Venus inh	HCMV antiviral	TbPYK inhibitor
Cc1cc(C)c(S(=O)(=O)N2CCCOC2CNC(=O)C(=O)NCCc2c[nH]c3ccccc23)c(C)c1 (stereo not given)	-23%	3%	?	-82*	0%
COC(=O)[C@@]1(Cc2ccc(OC)cc2)[C@@H]2C(=CC(=O)[C@H]2CC(=O)C(=O)N(C)C)CN1C(=O)c1ccccc1	i	5%	?	-80*	-5%
CC(C)=C(NC(=O)c1ccccc1)C(=O)NCc1ccccc1	i	3%	-8%	28	3%
Cc1cc(C)cc(N2C(=O)NC(=O)/C(=C\c3cccn3-c3ccc(Cl)cc3)C2=O)c1	-12%[1.46 µM]	1%	-1%	-23	-3%
Cc1cc(C)nc(CCNC(=O)c2cc(COc3ccc(F)cc3Cl)on2)n1	i	5%	-8%	-19	-5%
Cc1nc(Nc2nc(CSc3ccc(Cl)cc3)cc(=O)[nH]2)nc2ccccc12	-13%	5%	-4%	-17	1%
CC(C)c1cc(Br)ccc1OCCN1C(=O)NC(C)(C)C1=O	.	3%	.	-61*	0%
COc1ccc(-c2nnc(Sc3nc4ccccc4o3)c3ccccc23)cc1	8.9µM*	4%	11µM*	?	-8%
COc1ccc(/C=C2\SC(=S)N(CCCC(=O)NNC(=O)c3ccccc3O)C2=O)cc1	0%	1%	-19%	-75*	2%
Cc1ccc(C)c(N2CCN(CCCNC(=O)Cn3ncc4c([nH]c5ccccc54)c3=O)CC2)c1	-5%	.	-10%	5	-3%
COc1cccc(-c2cc(C(F)(F)F)n3nc(C(=O)N4CCCCC4c4cccnc4)cc3n2)c1 (stereo not given)	i	2%	-13%	-68*	2%
CCOC(=O)c1sc(NC(=O)c2cc(-c3ccccc3C)nc3ccccc23)c(C#N)c1C	?	8%	?	-105*	-20%
Cc1nc2cc(NC(=O)c3ccc([N+](=O)[O-])s3)ccc2s1	?	-12%	-22%	-94*	0%
Cc1ccc(S(=O)(=O)N2CCCC2C(=O)Nc2ccc(Br)cc2)cc1 (stereo not given)	-20%	.	-19%	-61*	9%
O=C(NCc1ccccn1)C(=O)N/N=C/c1ccc2c(c1)OCO2	.	-12%	.	-90*	-1%
O=C(Nc1cccc(S(=O)(=O)N2CCCCC2)c1)c1ccc([N+](=O)[O-])o1	11µM*	2%	10µM*	0	4%
Cc1cc(C)c(C(=O)/C=C/c2ccco2)c(=O)[nH]1	-16%	13%	-1%	23	?
CC(=O)NC(c1ccc(N(C)C)cc1)c1cc(Cl)c2cccnc2c1O (stereo not given)	3.2µM*	.	?	-100*	-6%
Cc1ccc(NC(=O)c2ccccc2-c2ccc(C(F)(F)F)cc2)cc1S(=O)(=O)N1CCOCC1	-22%	1%	-18%	-36	0%
COc1ccc(C(=O)N2CCCC(CO)C2)cc1OC1CCN(C(C)C)CC1 (stereo not given)	i	.	-8%	-27	-8%
O=C(CS(=O)c1ccc(C(F)(F)F)cc1[N+](=O)[O-])Oc1ccccc1 (stereo not given)	-33%	10%	-21%	?	-2%
O=[N+]([O-])c1ccccc1Nc1nc(-c2cccnc2)cs1	.	4%	.	57	-2%
Cc1cccn2c(=O)c(/C=C(\C#N)C(N)=O)c(N3CCN(Cc4ccc5c(c4)OCO5)CC3)nc12	-11%	1%	?	-80*	-7%
Cc1ccc2[nH]c(C(=O)N3CCCC(Nc4ccc(F)cc4)C3)cc2c1 (stereo not given)	.	2%	.	-19	0%
CCCCn1nc2cc(C(=O)NCC34CC5CC(CC(C5)C3)C4)ccc2c1OC	6.3µM*	-1%	?	-8	-4%
SMILES	VACV mCherry inh	LmPK inh	VACV Venus inh	HCMV antiviral	TbPYK inhibitor
COc1cc(C(=O)NCc2ccc(S(N)(=O)=O)cc2)ccc1OCC(=O)Nc1cccc(C(F)(F)F)c1	-13%	.	6%	-21	1%
Cc1cc(NC(=O)CSc2nc3cc(C(=O)NCCCOC(C)C)ccc3c(=O)n2Cc2ccco2)no1	-14%	1%	-16%	-84*	2%
CCc1nn(CCCC(=O)NCc2ccccc2Br)c(=O)c2cc3occc3n12	-13%	11%	-14%	-68*!	-20%
Oc1ccc(O)cc1	-12%	.	4%	.	-9%
Cc1nc2nc(C)n(CCN3CCOCC3)c(=O)c2c(-c2cccc([N+](=O)[O-])c2)c1C(=O)CCCCCCCCCCN1CCC(c2ccccc2)(c2ccccc2)CC1	?	.	10µM*	-78*	-2%
Cc1cc(C)cc(N(C(=O)CNC(=O)c2ccco2)C(C(=O)NC2CCCC2)c2ccncc2)c1 (stereo not given)	-8%	-3%	-1%	-67*	-5%
O=C1/C(=C/c2ccccc2)SC(=S)N1CC(=O)N1CCCCC1c1cccnc1 (stereo not given)	.	0%	.	-90*	-8%
O=[N+]([O-])c1cc(-c2cnc3ccccc3n2)ccc1Oc1ccc(Cl)cc1	.	-3%	.	44	-6%
COc1ccc(/C(O)=C2/C(=O)C(=O)N(CCCC(=O)O)C2c2ccc(OC)c(OC)c2)cc1 (stereo not given)	-8%	-1%	-5%	46	-7%
O=C(Cn1ncc(Cl)c(Cl)c1=O)NC1CCCCC1	.	.	.	0	-2%
Cc1cccc(NC2=C/C(=N/S(=O)(=O)c3cccs3)c3ccccc3C2=O)c1	i	-15%	0%	62	-30%
O=C(N/N=C/c1ccccn1)c1[nH]c2ccc([N+](=O)[O-])cc2c1-c1ccccc1	-16%	-1%	-14%	-13	-2%
CCOC(=O)c1c(NS(=O)(=O)c2ccc(Br)cc2)sc2c1CCC2	-4%	.	38%	12	28µM*
COc1cccc(NC(=O)Nc2cccn(Cc3ccccc3)c2=O)c1	.	-3%	.	-27	6%
CN(C)CCCNC(=O)C[C@H]1C[C@H](C(=O)N2CCCCC2)[C@@]2(C)c3[nH]c4ccc(Cl)cc4c3CCN2C1=O	-4%	.	-7%	-9	0%
OCCN1CCOCCN(CCO)CCOCC1	.	-1%	-16%	-92*	-9%
C/C(=N/Nc1nc(-c2ccccc2)cc(-c2ccc(F)cc2)n1)c1cccc(N)c1	22µM*	-7%	?	-21	-10%
Cc1ccc(N2CN=c3s/c(=C\c4cccnc4)c(=O)n3C2)cc1	-12%	3%	-7%	-69*	-11%
COc1cccc(CNC(=O)c2cc3cc(C)ccc3n2C)c1	6%	.	8%	?	-2%
CN=C(N)NCCCC(N)C(=O)O (stereo not given)	.	.	.	.	-4%
COc1ccc(S(=O)(=O)N2CCCC(c3cc(C(=O)NCc4cccnc4)no3)C2)cc1 (stereo not given)	-13%	.	-1%	-1	-7%
N#Cc1ccc(Sc2nc3ccccc3[nH]2)cc1C#N	.	4%	.	-77*	3%
CC(C)(C)OC(=O)[C@H](Cc1ccccc1)NC(=O)c1nc[nH]c1C(=O)NCC(=O)OCc1ccccc1	i	1%	-12%	-61*	-1%
